In paper PMC13083723 (Patterns, 2026):
Screen size: about 5,400 compounds; about 190 (3.5%) showed an effect of 50% or more. This is one part of a sample in which strong results are shown more often than they occur.

Test system: Vero-E6
Test: primary screen, phospholipidosis by LipidTOX staining; higher = more effect of the substance
Conditions: 10 µM
Outline: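 Single-concentration screen at 10 μM, with DMSO 0.1 v/v % and amiodarone 10 μM as controls. Read-out is LipidTOX Red phospholipid staining, which tolerates aldehyde fixation, in Vero-E6 cells.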

| SMILES | result_ITMP [%] |
| --- | --- |
| CCN(CC)CCOc1ccc(Nc2ncc3cc(-c4c(Cl)cccc4Cl)c(=O)n(C)c3n2)cc1 | 24.2 |
| Cc1ccc(OC[C@@H](O)[C@H](C)NC(C)C)c2c1CCC2 (racemic) | 10.4 |
| CSCCC(N)C(=O)O (stereo not shown) | -3.06 |
| CCOc1nc2cccc(C(=O)O)c2n1Cc1ccc(-c2ccccc2-c2nc(=O)o[nH]2)cc1 | -0.57 |
| CNCc1ccc(C)c(NC(=O)c2ccc(Nc3nc(-c4ccccc4)c4ccccc4n3)cc2)c1 | 67.4 |
| OCCNCCCOc1cccc(Cl)c1Cl | 55.4 |
| Nc1c(CC(=O)[O-])cccc1C(=O)c1ccccc1 | -2.23 |
| Cn1cnc2nc(O)nc(O)c21 | 0.82 |
| COc1ccc2c(C)nc(Nc3nc(=O)c(C)c(C)[nH]3)nc2c1 | 0.3 |
| CCOc1ccc(-c2nc(-c3cccc4c3CCC4NCCO)no2)cc1OCC (stereo not shown) | 108 |
| C=C1/C(=C\C=C2/CCC[C@]3(C)[C@@H]([C@H](C)/C=C/[C@@H](O)C4CC4)CC[C@@H]23)C[C@@H](O)C[C@@H]1O | -1.18 |
| CC(=O)OCC1=C(C(=O)[O-])N2C(=O)[C@@H](NC(=O)CCCC(N)C(=O)[O-])C2SC1 (stereo partly shown) | 1.34 |
| CCN[C@@H](C)Cc1cccc(C(F)(F)F)c1 | 3.76 |
| COc1cc(N2CCOCC2)ccc1Nc1ncc(Cl)c(Nc2ccccc2NS(C)(=O)=O)n1 | 51.4 |
| CC1(C)[C@@H]2C[C@@H](O)[C@@](C)(O)[C@H]1C2 | -10.7 |
| N#Cc1cc(CN2CCC(Nc3ncnc4sc(Cl)cc34)CC2)ccc1F | 18.7 |
| CCC1=C[C@@H]2C[N@@]3CCc4c([nH]c5ccccc45)[C@@](C(=O)OC)(C2)[C@@H]13 | 6.61 |
| CSc1ccccc1Nc1nc(N2CCNCC2)nc2c(NCC3CC3)ncnc12 | 79.3 |
| Cc1ncc(-c2csc(NC(=N)N)n2)[nH]1 | -2.01 |
| O=C(O)[C@H]1CC[C@H](c2cc3cccnc3c(-c3cccc(F)c3)n2)CC1 | -0.01 |
| CN1[C@@H]2C[C@@H](O)C[C@H]1[C@@H]1O[C@@H]12 | 17.2 |
| CCCC(CCC)C(=O)NCc1ccc2c(cnn2-c2ccccc2OC)c1 | 0.82 |
| CS(=O)(=O)CCNCc1nc(-c2ccc3ncnc(Nc4ccc(OCc5cccc(F)c5)c(Cl)c4)c3c2)cs1 | 2.46 |
| Cc1[nH]c(/C=C2\C(=O)Nc3ccc(S(=O)(=O)N(C)c4cccc(Cl)c4)cc32)c(C)c1C(=O)N1CCN(C)CC1 | 7.98 |
| NC(=O)[C@@H]1CC[C@@H]2CN1C(=O)N2OS(=O)(=O)[O-] | -0.26 |

| SMILES | result_ITMP [%] |
| --- | --- |
| CN(C)CCCN1c2ccccc2CCc2ccccc21 | 23.6 |
| CCN(CC)CCOc1ccccc1C(=O)CCc1ccccc1 | 30.6 |
| C=CC(=O)N1CCCC(n2nc(-c3ccc(Oc4ccccc4)cc3)c3c(N)ncnc32)C1 (stereo not shown) | -4.8 |
| Cn1nc(C(C)(C)C)cc1C(=O)N[C@@H](Cc1cccc(Cl)c1)C(=O)NCC#N | -8.49 |
| O=C(CCCN1CCC2(CC1)C(=O)NCN2c1ccccc1)c1ccc(F)cc1 | 20.3 |
| CC1(C)S[C@@H]2C(N3C(=O)[C@@H](c4ccccc4)NC3(C)C)C(=O)N2[C@H]1C(=O)[O-] (stereo partly shown) | -1.52 |
| CCn1c(=O)[nH]c2ccccc21 | -2.45 |
| CCN(CC)CCOc1ccc(/C(=C(\Cl)c2ccccc2)c2ccccc2)cc1 | 108 |
| CN1CCC(CNc2ccc3ncc(-c4cccc(OC(F)(F)F)c4)n3n2)CC1 | 62.4 |
| Cc1c[nH]c(=O)n(CCCN2CCN(c3ccccc3OCC(F)(F)F)CC2)c1=O | -1.42 |
| CCN1CCN(Cc2ccc(C(=O)Nc3ccc(C)c(Oc4ccc5c(c4)CC(=O)N5)c3)cc2C(F)(F)F)CC1 | 99.1 |
| Cc1c(S(=O)(=O)[O-])oc2c1C(=O)C(=O)c1c-2ccc2c1CCCC2(C)C | -1.56 |
| c1ccc(Oc2nc(NC3CCCCC3)c3nc[nH]c3n2)cc1 | -2.48 |
| CCC(=O)O[C@@H]1CC(=O)O[C@H](C)C/C=C/C=C/[C@H](OC(C)=O)[C@H](C)C[C@H](CC=O)[C@H](O[C@@H]2O[C@H](C)[C@@H](O[C@H]3C[C@@](C)(OC(C)=O)[C@@H](OC(=O)CC)[C@H](C)O3)[C@H](N(C)C)[C@H]2O)[C@H]1OC | 7.16 |
| CCCCCCCCCCCCCC(=O)[O-].CCCCCCCCCCCCCC(=O)[O-].NC1CCCCC1N.[Pt+2] | 0.26 |
| CCOC(=O)c1ccc(-n2cc(Cc3cnc(OCC)nc3)c(=O)nc2SCc2ccc(F)cc2)cc1 | -1.15 |
| O=C(N[C@H]1CN2CCC1CC2)c1ccc(Cl)cc1 | -0.98 |
| CC(C)C[C@H](NC(=O)CNC(=O)[C@H](Cc1ccc(O)cc1)NC(=O)[C@H](CO)NC(=O)[C@H](Cc1c[nH]c2ccccc12)NC(=O)[C@H](Cc1c[nH]cn1)NC(=O)[C@@H]1CCC(=O)N1)C(=O)N[C@@H](CCCNC(=N)N)C(=O)N1CCC[C@H]1C(=O)NCC(N)=O | 1.23 |
| O=P([O-])(O)C(Cl)(Cl)P(=O)([O-])O | -2.27 |
| Cn1ncc(Cl)c1-c1cc(C(=O)N[C@H](CN)Cc2ccc(F)c(F)c2)oc1Cl | 82.6 |
| Oc1ccnc(S)n1 | -2.88 |
| S=C(NC1CCCCC1)N1CCC(c2c[nH]cn2)CC1 | 1.61 |
| NC[C@@H]1O[C@H](O[C@H]2[C@@H](O)[C@H](O[C@@H]3[C@@H](O)[C@H](N)C[C@H](N)[C@H]3O[C@H]3O[C@H](CN)[C@@H](O)[C@H](O)[C@H]3N)O[C@@H]2CO)[C@H](N)[C@@H](O)[C@@H]1O | -2.72 |
| C=C[C@@]1(C)CC(=O)[C@]2(O)[C@@]3(C)[C@@H](O)CCC(C)(C)[C@@H]3C(OC(=O)CCN(C)C)C(OC(C)=O)[C@@]2(C)O1 (stereo partly shown) | 4.63 |
